Test [1] is described as follows: qHTS assay for small molecule agonists of the p53 signaling pathway (AID 651631; calls by dose curve; also: nearly all actives have a fitted effect of over 15% in size). Summed up:
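We treat p53RE-bla HCT-116 cells with compounds for 16 h at 37 °C, add LiveBLAzer B/G FRET substrate for 2 h at room temperature, and measure fluorescence intensity.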

A short description of test [2]: qHTS assay for small molecules that induce genotoxicity in human embryonic kidney cells expressing luciferase-tagged ATAD5 (AID 651632). Also: nearly all actives have a fitted effect of over 15% in size. Summed up: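 Luminescent reporter readout, HEK293T ATAD5-luc line: 16 hr drug exposure (37C, 5% CO2) followed by Amplite, 30 min RT.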
(qHTS replaces the single test concentration by a dilution series.)

Test [3] can be described thus: qHTS assay for small molecule agonists of the p53 signaling pathway - cell viability (AID 651633; calls by dose curve;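 also: p53RE-bla HCT reporter cells with a stable beta-lactamase p53 reporter; series mostly up to about 83 µM; nearly all actives have a fitted effect of over 30% in size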). Put shortly: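 p53RE-bla cells, seeded at 4,000 per well and rested 5 h at 37 C/5% CO2, received compounds in DMSO for 16 h at 37 C. CellTiter-Glo was then added, and luminescence was read after 30 min at room temperature to gauge cytotoxicity.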
The nature of test [4]: qHTS assay for small molecules that induce genotoxicity in human embryonic kidney cells expressing luciferase-tagged ATAD5 - cell viability (AID 651634; calls by dose curve; also: nearly all actives have a fitted effect of over 25% in size; also: potency is read from the fitted curve at half-maximal effect). Put shortly: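 Viability read: CellTiter-Fluor fluorescence, 30 min at 37C. Cells: HEK293T, luciferase-tagged ATAD5. Exposure: 15.5 hr, 37C, 5% CO2, compound or DMSO vehicle.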
Test [5] can be described thus: qHTS assay for small molecule disruptors of the mitochondrial membrane potential - cell viability (AID 720634; calls by dose curve;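 also: human HepG2 liver cancer cells; series mostly up to about 83 µM; nearly all actives have a fitted effect of over 20% in size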). Put shortly:
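HepG2, 1 hr compound, 37 C. ATP luminescence via CellTiter-Glo, 30 min RT, same well as m-MPI.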

The nature of test [6]: qHTS assay for small molecule disruptors of the mitochondrial membrane potential (AID 720635). Also: potency is read from the fitted curve at half-maximal effect. Summed up: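 HepG2 cells (2,000/well) attached overnight at 37C, then took compound for 1 hr at 37C, 5% CO2. Mito-MPS dye was added for 30 min; fluorescence was read at 490/535 nm (monomers) and 540/590 nm (aggregates).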
Test [7] in a line: qHTS assay to test for compound auto fluorescence at 590 nm (red) in HepG2 cells (AID 720674). Summed up:
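Rose Bengal sodium served as the red fluorophore standard. HepG2 monolayers (overnight attachment, MEM with 10% FBS) were exposed to test compounds for 1 hr at 37 C and read at Ex 540/Em 590 nm.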

Test [8] can be described thus: qHTS assay to test for compound auto fluorescence at 535 nm (green) in HepG2 cells (AID 720675).
The nature of test [9]: qHTS assay to test for compound auto fluorescence at 460 nm (blue) in HEK293 cells (AID 720678). Put shortly:
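Triamterene serves as the blue fluorophore standard. Compound signal at 405/460 nm is read in HEK293 wells (2,000 cells, 10% dialyzed FBS) after overnight treatment at 37C.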

Test [10] can be described thus: qHTS assay to test for compound auto fluorescence at 590 nm (red) in HEK293 cells (AID 720679). Summed up:
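We plated HEK293 cells in 10% dialyzed FBS medium, let them adhere for 4-5 hr, then added 23 nL compound. Overnight at 37C and 5% CO2 preceded fluorescence measurement at 540/590nm.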

The nature of test [11]: qHTS assay to test for compound auto fluorescence at 535 nm (green) in HEK293 cells (AID 720680).
A short description of test [12]: qHTS assay to test for compound auto fluorescence at 460 nm (blue) in HEK293 cell free culture (AID 720681). Put shortly: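 Test compounds were pinned into cell-free culture medium (DMEM with 10% FBS) and fluorescence was read directly at Ex/Em 405/460 nm. Signals were expressed as fluorescence equivalents of triamterene, with DMSO vehicle as control.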
Test [13] in a line: qHTS assay to test for compound auto fluorescence at 535 nm (green) in HEK293 cell free culture (AID 720682). Summed up:
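Green-channel intensity (Ex/Em 485/535 nm) was recorded from compound-treated wells containing only DMEM with 10% FBS. Fluorescein provided the equivalency standard.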

Test [14] can be described thus: qHTS assay to test for compound auto fluorescence at 590 nm (red) in HEK293 cell free culture (AID 720683). Put shortly: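 Tox21 10K library compounds were pinned into cell-free DMEM with 10% FBS and fluorescence was read at excitation 540 nm. Activity is expressed as Rose Bengal sodium equivalency.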
A short description of test [15]: qHTS assay to test for compound auto fluorescence at 590 nm (red) in HepG2 cell free culture (AID 720684). Summed up:
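Red fluorescence (540 nm excitation, 590 nm emission) was measured after compound transfer into cell-free MEM supplemented with 10% FBS. Values are equivalencies against Rose Bengal sodium.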

Test [16] in a line: qHTS assay to test for compound auto fluorescence at 460 nm (blue) in HepG2 cell free culture (AID 720685). Summed up: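 Compound (23 nL) or DMSO pinned into cell-free MEM with 10% FBS; blue fluorescence read at 405/460 nm excitation/emission, expressed as auto-fluorescence equivalency to triamterene.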
Test [17] is described as follows: qHTS assay to test for compound auto fluorescence at 535 nm (green) in HepG2 cell free culture (AID 720686).
A short description of test [18]: qHTS assay to test for compound auto fluorescence at 460 nm (blue) in HepG2 cells (AID 720687). Summed up: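 Cells (2,000/well in MEM with 10% FBS) attached overnight at 37 C, then were exposed to compound or DMSO for 1 hr at 37 C, 5% CO2. Fluorescence read at Ex/Em 405/460 nm, expressed as triamterene-equivalent signal.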
Test [19] addresses Glucocorticoid receptor (Homo sapiens) (UniProt P04150). Kind of test: qHTS assay to identify small molecule antagonists of the glucocorticoid receptor (GR) signaling pathway (AID 720692; active = well fitted inhibition curve with a large enough effect in the signal ratio in the repeat runs, not every such curve was filed as active; the % refers to the signal ratio). Put shortly: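 Inhibition of glucocorticoid signalling is measured in HeLa cells with a GRE-controlled beta-lactamase reporter; cells are co-treated with compound and 5 nM dexamethasone (final) for 18 h before FRET substrate readout.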

Values joined by “and” are separate entries in the source; they are usually repeats but may differ in a detail not shown here. Equal values may be shown once. Records with an inconclusive call do not appear. Active and inactive are the calls of the source. Unless noted, calls follow the shape of the dose curve; as a rule, active = well fitted curve in the direction sought with a large enough effect in the repeat runs; inconclusive = weak or mixed curves; inactive = no such curve, though single readings can be large; an effect the other way counts as inactive or inconclusive.

Glucocorticoid receptor (Homo sapiens), sequence (P04150 whole entry, looked up): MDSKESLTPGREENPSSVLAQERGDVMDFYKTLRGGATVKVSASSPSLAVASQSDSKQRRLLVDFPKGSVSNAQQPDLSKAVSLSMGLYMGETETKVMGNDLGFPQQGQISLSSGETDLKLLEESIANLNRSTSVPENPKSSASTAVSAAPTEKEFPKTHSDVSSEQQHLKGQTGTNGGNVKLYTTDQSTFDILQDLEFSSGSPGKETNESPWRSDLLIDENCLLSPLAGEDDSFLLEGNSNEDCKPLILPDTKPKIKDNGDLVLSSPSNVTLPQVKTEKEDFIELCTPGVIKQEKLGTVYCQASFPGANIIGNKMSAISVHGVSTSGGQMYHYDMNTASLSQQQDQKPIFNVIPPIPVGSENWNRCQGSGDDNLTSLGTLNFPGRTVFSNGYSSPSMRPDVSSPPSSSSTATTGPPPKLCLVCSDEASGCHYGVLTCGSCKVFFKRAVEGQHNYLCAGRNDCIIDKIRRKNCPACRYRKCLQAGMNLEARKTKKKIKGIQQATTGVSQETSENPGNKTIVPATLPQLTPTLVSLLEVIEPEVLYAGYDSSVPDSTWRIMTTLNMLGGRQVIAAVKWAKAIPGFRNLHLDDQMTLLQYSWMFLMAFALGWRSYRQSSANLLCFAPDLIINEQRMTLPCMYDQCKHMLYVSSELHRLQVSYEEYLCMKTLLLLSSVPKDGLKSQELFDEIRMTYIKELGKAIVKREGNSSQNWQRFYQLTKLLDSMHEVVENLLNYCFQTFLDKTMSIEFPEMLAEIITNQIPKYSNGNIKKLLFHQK

With `O=C(O)CCCCC1CCSS1` (centres undefined), the Potency result in test [1], in [2], in test [3], in test [4], in [5] and in test [6] was “inactive” in each case. Besides, the Potency result in test [19] is “inactive”. Also, the compound was called inactive in test [7], in test [8], in [9], in [10], in test [11] and in test [12]. In addition, the result in test [13], in [14], in [15], in test [16], in [17] and in [18] was inactive.
For the compound `COc1ccc(O)cc1`, the Potency entry in [1], in test [2], in test [3], in [4], in [5] and in [6] was “inactive” each time. Besides, in test [19], the Potency result was “inactive”. Further, the compound was called inactive in test [7], in [8], in test [9], in test [10], in [11] and in test [12]. In addition, the result in [13], in test [14], in [15], in test [16], in [17] and in test [18] was inactive.
For the compound `CC(=O)c1ccc(S(=O)(=O)NC(=O)NC2CCCCC2)cc1`, the Potency result in test [1], in test [2], in test [3], in test [4], in [5] and in [6] was “inactive” in each case. Moreover, the Potency entry in test [19] was “inactive”. For the same compound, the compound was classed as inactive in test [7], in test [8], in test [9], in test [10], in test [11] and in test [12]. Besides, the outcome in [13], in [14], in test [15], in test [16], in test [17] and in test [18] was inactive.
On to `CC(=O)CCC(C)C`, for which the Potency entry in test [1], in test [2], in [3], in test [4], in test [5] and in [6] was “inactive” in each case. Further, in test [19], the Potency result is “inactive”. For the same compound, the compound was called inactive in [7], in test [8], in test [9], in test [10], in [11] and in test [12]. Moreover, the outcome in test [13], in [14], in [15], in test [16], in test [17] and in test [18] was inactive.
On to `CO[C@H]1C=CO[C@@]2(C)Oc3c(C)c(O)c4c(O)c(c(/C=N/N5CCN(C)CC5)c(O)c4c3C2=O)NC(=O)/C(C)=C\C=C[C@H](C)[C@H](O)[C@@H](C)[C@@H](O)[C@@H](C)[C@H](OC(C)=O)[C@@H]1C`, for which the Potency entry in test [1], in test [2], in [3] and in [5] was “inactive” in each case. The Potency in test [4] was 23.7 µM (active) and 48.8 µM (active) and 39 µM (active); in test [6], 10.6 µM (active) and 24.5 µM (active) and 11 µM (active). For the same compound, the call in test [7], in test [9], in test [10], in [11], in test [12] and in test [13] was inactive. Besides, the compound was classed as inactive in [14], in [15], in test [16], in test [17] and in test [18].
Consider `CC(C)CC(C)CC(O)CC(C)C` (centres undefined), for which the Potency result in test [1], in test [2], in test [3], in test [4], in test [5] and in test [6] was “inactive” each time. Besides, the compound was classed as inactive in test [7], in [8], in test [9], in test [10], in [11] and in test [12]. In addition, the compound was classed as inactive in test [13], in test [14], in test [15], in [16], in test [17] and in test [18].
In the case of `OC[C@@H](O)[C@@H](O)[C@H](O)[C@H](O)CO`, the Potency result in test [1], in [2], in [3], in test [4], in [5] and in [6] was “inactive” in each case. In addition, the compound was called inactive in test [7], in test [8], in test [9], in test [10], in test [11] and in test [12]. The result in test [13], in test [14], in test [15], in test [16], in test [17] and in test [18] was inactive.

The values are drawn from PubChem BioAssay (Tox21).
